{"source": "the supplement of paper PMC3724861", "note": "Only a selection was taken, and hits are over-represented in it overall. No count for the full screen is at hand. Values without a mark were called inactive."}
{"system": "T1, Caupolican (Caup) homeodomain DNA-binding domain", "T1 sequence": "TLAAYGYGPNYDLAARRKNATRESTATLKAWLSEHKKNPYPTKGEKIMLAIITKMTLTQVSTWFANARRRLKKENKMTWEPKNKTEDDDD", "assay": "PBM E-score (8-mer, recovered from the published 9-mer minima) (E-score (dimensionless, -0.5 to 0.5)); Drosophila protein; higher = stronger relative binding preference, active = 0.31 or more", "method_in_brief": "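Caup's homeodomain DNA-binding domain (residues 214-303) was produced by in vitro transcription and translation and applied at 100 nM to custom-designed protein binding microarrays. Each value is an enrichment score giving relative binding preference for a short DNA word; higher means stronger. Published 9-mer scores were the minimum of their two constituent 8-mer scores, and the 8-mer values were recovered from those minima. A cutoff of 0.31 marks candidate binding sequences.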"}
{"sequence": "AATTGTAT", "PBM E-score": 0.228}
{"sequence": "AGCGTCGA", "PBM E-score": 0.017}
{"sequence": "CGTGTAAA", "PBM E-score": "0.377 (active)"}
{"sequence": "AATGTCCC", "PBM E-score": 0.0508}
{"sequence": "CAGTTTCG", "PBM E-score": -0.0432}
{"sequence": "CAAGTGGG", "PBM E-score": -0.0243}
{"sequence": "CATTCCCA", "PBM E-score": -0.01}
{"sequence": "ACGAACAG", "PBM E-score": 0.137}
{"sequence": "GAGTTATC", "PBM E-score": 0.0344}
{"sequence": "AACACGTC", "PBM E-score": 0.299}
{"sequence": "ACAACAGG", "PBM E-score": 0.192}
{"sequence": "ATGTAGTA", "PBM E-score": "0.372 (active)"}
{"sequence": "TACATCAA", "PBM E-score": "0.331 (active)"}
{"sequence": "CCGTGTAC", "PBM E-score": "0.411 (active)"}
{"sequence": "CTAGACAA", "PBM E-score": 0.0936}
{"sequence": "GTCATTTA", "PBM E-score": 0.184}
{"sequence": "CATAACAA", "PBM E-score": 0.308}
{"sequence": "AAGTTACA", "PBM E-score": 0.261}
{"sequence": "TAACTATA", "PBM E-score": 0.18}
{"sequence": "CTTTGTCA", "PBM E-score": 0.0793}
{"sequence": "GTTAAAGA", "PBM E-score": 0.0986}
{"sequence": "CTGTACAC", "PBM E-score": 0.284}
{"sequence": "AACGTACC", "PBM E-score": 0.0531}
{"sequence": "AACAAGCG", "PBM E-score": 0.237}
{"sequence": "GTAAGGAA", "PBM E-score": 0.0866}
{"sequence": "CCATATTA", "PBM E-score": 0.105}
{"sequence": "GATCTCGC", "PBM E-score": -0.112}
{"sequence": "CATGTCAC", "PBM E-score": "0.446 (active)"}
{"sequence": "CATGACAC", "PBM E-score": "0.363 (active)"}
{"sequence": "CTATTAGC", "PBM E-score": 0.0355}
{"sequence": "GGTACAAA", "PBM E-score": 0.256}
{"sequence": "AGTACAAC", "PBM E-score": 0.275}
{"sequence": "ATGTACGG", "PBM E-score": 0.211}
{"sequence": "GAGTGCAA", "PBM E-score": 0.065}
{"sequence": "CTGATGTA", "PBM E-score": 0.251}
{"sequence": "ATTTAGTC", "PBM E-score": 0.0884}
{"sequence": "CATGACTA", "PBM E-score": 0.198}
{"sequence": "AACATGAC", "PBM E-score": "0.42 (active)"}
{"sequence": "GTGTGTAA", "PBM E-score": 0.275}
{"sequence": "GTACTAAA", "PBM E-score": 0.229}
{"sequence": "GGGATTAC", "PBM E-score": 0.0873}
{"sequence": "GGATGTCA", "PBM E-score": "0.311 (active)"}
{"sequence": "TTAAACAA", "PBM E-score": 0.23}
{"sequence": "AGGAAGGA", "PBM E-score": -0.0149}
{"sequence": "ACCGGGCC", "PBM E-score": -0.228}
{"sequence": "ACTTGTTC", "PBM E-score": "0.33 (active)"}
{"sequence": "ACGTACAA", "PBM E-score": 0.288}
{"sequence": "AGAACAGA", "PBM E-score": 0.16}
{"sequence": "AAATCTAA", "PBM E-score": 0.0434}
{"sequence": "AGCGACAA", "PBM E-score": 0.228}
{"sequence": "AGAAAGCA", "PBM E-score": 0.0369}
{"sequence": "ATGAATCG", "PBM E-score": 0.0391}
{"sequence": "ACAACATG", "PBM E-score": "0.441 (active)"}
{"sequence": "AAAGGTGC", "PBM E-score": -0.0982}
{"sequence": "ATGTGTTG", "PBM E-score": "0.34 (active)"}
{"sequence": "AAGGTGGA", "PBM E-score": -0.0864}
{"sequence": "AATGACAC", "PBM E-score": 0.277}
{"sequence": "CGTGTAAC", "PBM E-score": "0.321 (active)"}
{"sequence": "ACATGGCA", "PBM E-score": 0.307}
{"sequence": "ACTGTATA", "PBM E-score": 0.143}
{"sequence": "ATAGACAT", "PBM E-score": "0.321 (active)"}
{"sequence": "GGTCAACA", "PBM E-score": 0.159}
{"sequence": "ATAGATAT", "PBM E-score": 0.169}
{"sequence": "ATATGCTG", "PBM E-score": 0.0997}
{"sequence": "AGCTTGTG", "PBM E-score": -0.0301}
{"sequence": "CATCTAGG", "PBM E-score": -0.0637}
{"sequence": "ACCTACCC", "PBM E-score": -0.14}
{"sequence": "CGCGAACG", "PBM E-score": -0.0783}
{"sequence": "ATAACACA", "PBM E-score": 0.305}
{"sequence": "AATGTCTC", "PBM E-score": 0.112}
{"sequence": "CGACGGAC", "PBM E-score": 0.00364}
{"sequence": "AAGCACTG", "PBM E-score": 0.0317}
{"sequence": "AAGGCGAC", "PBM E-score": 0.00668}
{"sequence": "GGCTTGGA", "PBM E-score": -0.0906}
{"sequence": "TAACATCA", "PBM E-score": 0.305}
{"sequence": "CGCTAATC", "PBM E-score": -0.0282}
{"sequence": "GCAGTCTA", "PBM E-score": 0.0232}
{"sequence": "GGTACATA", "PBM E-score": 0.282}
{"sequence": "CTGTTACC", "PBM E-score": 0.142}
{"sequence": "CTCTAGGC", "PBM E-score": -0.16}
{"sequence": "AGACCCAA", "PBM E-score": -0.131}
{"sequence": "ACGACTGC", "PBM E-score": -0.0879}
{"sequence": "CGCAGGAA", "PBM E-score": -0.134}
{"sequence": "ACAGTAAA", "PBM E-score": 0.124}
{"sequence": "CTGTTGTC", "PBM E-score": 0.256}
{"sequence": "GTTAGTAA", "PBM E-score": 0.177}
{"sequence": "CTGATTAC", "PBM E-score": 0.231}
{"sequence": "ACGACTTC", "PBM E-score": 0.0231}
{"sequence": "CATCTTAG", "PBM E-score": 0.0142}
{"sequence": "CGGTTACA", "PBM E-score": 0.183}
{"sequence": "CGATGTTC", "PBM E-score": 0.249}
{"sequence": "AACATAAC", "PBM E-score": "0.318 (active)"}
{"sequence": "AGAGTAGG", "PBM E-score": 0.00327}
{"sequence": "CCCTGTAA", "PBM E-score": 0.161}
{"sequence": "AGACATGG", "PBM E-score": "0.329 (active)"}
{"sequence": "TGTACAAA", "PBM E-score": "0.384 (active)"}
{"sequence": "CACCCTAG", "PBM E-score": -0.0221}
{"sequence": "ATGTCGAA", "PBM E-score": 0.291}
{"sequence": "AGCCTGGG", "PBM E-score": -0.123}
{"sequence": "AGTTGTTC", "PBM E-score": 0.261}
{"sequence": "ACGTGTTG", "PBM E-score": "0.347 (active)"}
{"sequence": "ACCGTGTC", "PBM E-score": "0.312 (active)"}
{"sequence": "CTATACAA", "PBM E-score": 0.249}
{"sequence": "CGAACAAA", "PBM E-score": 0.157}
{"sequence": "ATAAACAT", "PBM E-score": "0.321 (active)"}
{"sequence": "AACACTAA", "PBM E-score": 0.166}
{"sequence": "GCTTGTTA", "PBM E-score": "0.315 (active)"}
{"sequence": "AACAAGAA", "PBM E-score": "0.321 (active)"}
{"sequence": "CTGTAAAG", "PBM E-score": 0.0792}
{"sequence": "CACATCGA", "PBM E-score": 0.0459}
{"sequence": "ACATGTCC", "PBM E-score": "0.438 (active)"}
{"sequence": "TGGGGGAA", "PBM E-score": -0.237}
{"sequence": "ATAACATA", "PBM E-score": "0.356 (active)"}
{"sequence": "GACAAGTA", "PBM E-score": "0.355 (active)"}
{"sequence": "CTCGTGGC", "PBM E-score": -0.127}
